ChEMBL document CHEMBL4513216, “Probing the Open Global Health Chemical Diversity Library for Multistage-Active Starting Points for Next-Generation Antimalarials” (ACS Infect Dis, 2020)
Hit rate of the full screen: of about 68,000 compounds, about 2,700 (4%) showed an effect of 50% or more. Many of the other results were omitted from the sample, so strong results are more common in it than they were.

test system: Plasmodium berghei; experiment: Screen against P. berghei liver stage (PbLuc), transformed with Luciferase, at 2uM; type: functional, HepG2; conditions: tested at 2 uM

| Compound | INHIBITION [%] |
| --- | --- |
| c1ccc(-c2nnc(CNCCn3cccn3)o2)cc1 | 51.32 |
| CCN(CC1CCCN(CCc2cccc(OC)c2)C1)C(=O)CN(C)C (centres undefined) | -85.72 |
| O=C(Cc1ccc(O)c(Cl)c1)N1CCN(CC2CC2)[C@@H]2CS(=O)(=O)C[C@@H]21 | -3.88 |
| CC(C)c1cc(C(=O)N2CCC3(CCc4ccccc4C(=O)N3)C2)on1 (centres undefined) | 9.9 |
| Cc1ccc(CNCC2CCCn3ccnc32)s1 (centres undefined) | 14.82 |
| Cc1cc2nc(-c3cn(C4CCNCC4)nn3)[nH]c2cc1C | 28.14 |
| CCS(=O)(=O)N1CCc2c(CN(C)Cc3ccco3)cncc2C1 | -21.1 |
| Cc1ccc(CN2CCCC3(CCCCN3S(C)(=O)=O)C2)s1 (centres undefined) | -40.37 |
| Cc1nc(C)c(S(=O)(=O)NC(=O)c2ccoc2)s1 | 44.86 |
| c1c(CN2CCCCC2)nc2n1CCNC2 | 60 |
| Cc1csc(N2CCN(C(=O)CCc3nccs3)CC2)n1 | -18.67 |
| COCCNC(=O)[C@H]1C[C@@](CC(C)C)(C(=O)O)N(C)[C@H]1c1cccnc1 | 20.32 |
| O=C(CCN1CCc2ccccc21)N1C[C@@H](O)[C@H](N2CCCC2)C1 | 15.72 |
| O=C(CC1CC1)N1CCC2(CC1)C(=O)NCCN2Cc1ccccc1 | 52.36 |
| Cc1nc(C)c(C(=O)N2CCCc3c(F)cccc32)o1 | 54.77 |
| Cc1ncsc1CN1CCn2c(COCC3CC3)cnc2C1C (centres undefined) | -21.27 |
| CCOC(=O)CC(C)Nc1nc(C2CCCC2)nc2c1cnn2C (centres undefined) | 57.64 |
| CSc1ncc(CNC(C)c2cnn(-c3ccc(F)cc3F)c2C)cn1 (centres undefined) | -20.35 |
| CC(C)(C)n1cc(C(=O)O)c(-c2ccc(F)cc2F)n1 | 52.98 |
| O=C([C@H]1COC[C@H]2CN(C3CCCC3)C[C@H]21)N1CCOCC1 | 12.4 |
| Nc1nnc(CCNc2ncnc3c2CCN(C(=O)C2CC2)C3)s1 | 11.9 |
| CCC(O)CN1CCN(C(=O)c2cccc3c2OCC(=O)N3)CC1 (centres undefined) | -29.24 |
| COCC1CN(C(=O)c2ccoc2)Cc2cnn(CC3CCOCC3)c21 (centres undefined) | -14.61 |
| CNC(=O)Cc1ccccc1NC(=O)C1CCN(C2CCCCC2)C1 (centres undefined) | -0.39 |
| Cc1cccc(C)c1OCCC(=O)N1CCC(c2nncn2C)CC1 | -1.56 |

| Compound | INHIBITION [%] |
| --- | --- |
| Cc1csc(C(=O)N2CC(S(=O)(=O)C3CCCCC3)C2)c1 | -15.37 |
| c1ccc(CN2CCc3ncnc(C4CCOC4)c3CC2)nc1 (centres undefined) | -4.2 |
| O=C1CC(c2ccc3ccccc3n2)c2c(n[nH]c2C2CCC2)N1 (centres undefined) | 46.3 |
| Cc1ccc2nc(C3CCN(CC4CC4)CC3)nn2c1 | 28.95 |
| Cn1cc(Cl)c(C(=O)N2CCC(N3CCc4ccccc4C3)CC2)n1 | 18.63 |
| Cc1ccc(CN2CCn3c(CN(C)C(C)C)cnc3C2)s1 | 18.2 |
| CN(Cc1ccc(C(=O)Nc2sccc2C#N)cc1)Cc1ccno1 | 26.74 |
| Cc1c(C(=O)N2CCC(C(O)c3ccc(Cl)cc3)CC2)cnn1C (centres undefined) | 10.22 |
| Clc1ccccc1C1(c2ccnc(-c3ccncc3)n2)CCNCC1 | -14.84 |
| CCc1nccn1-c1cccc(C2CCN(C(=O)COC)CC2)n1 | 47.4 |
| COc1ccc(C)cc1CN1CCC(c2cc3ncccc3cn2)CC1 | -17.29 |
| COc1cccc2sc(N3CC(OC(C)=O)C3)nc12 | -5.98 |
| CC(NC(=O)Cn1cccn1)c1ccc2c(c1)OCCO2 (centres undefined) | 21.39 |
| CCc1ccc(CNC(=O)CCNc2ncccn2)s1 | -18.99 |
| CCOCC1CCN(C(=O)C(c2ccccc2F)N(C)C)CC1 (centres undefined) | -45.44 |
| CC(NC(=O)CCn1cccn1)c1cn(-c2ccccc2)nn1 (centres undefined) | 2.26 |
| Cc1nc(C)c(CN2CCOC(CNc3cccnn3)C2)s1 (centres undefined) | -15.28 |
| O=C1NCCCCC1Sc1nnc(C2CC2)n1C1CC1 (centres undefined) | 58.24 |
| CNC(=O)c1cc2c(s1)CCN(C(=O)CCC1CCCN(C)C1)C2 (centres undefined) | -4.26 |
| CC(C)c1[nH]c2ncccc2c1CN1CCOCC1 | 68.53 |
| CC1CN(C(=O)CN(Cc2ccco2)Cc2cccs2)CCO1 (centres undefined) | 26.78 |
| O=C(O)c1ccccc1CN1CCCC(Cc2ccn[nH]2)C1 (centres undefined) | 28.66 |
| CCOc1cc(CN(C)CC(=O)O)ccc1OC(F)F | 78.96 |
| COc1ccc(OC)c(CN2CCN(Cc3cscn3)CC2)c1 | 1.3 |
| CS(=O)(=O)N1C[C@H]2CCCN(Cc3nccs3)[C@H]2C1 | 14.65 |

| Compound | INHIBITION [%] |
| --- | --- |
| O=C(NCc1ccco1)N1CCC(n2ccc(C(F)(F)F)n2)CC1 | -43.09 |
| C[C@@H]1CN(CC(C)(C)N2CCCCC2)C[C@@]1(O)C1CC1 | 51.31 |
| CN(CC1CCCO1)C1CCN(CCc2ccccn2)CC1 (centres undefined) | 14.82 |
| O=C(Nc1ccccc1)N1CCn2nnc(COc3cccnc3)c2C1 | 11.72 |
| O=C(c1ccc(-c2nc[nH]n2)cc1)N1CCOC(C(F)(F)F)C1 (centres undefined) | 50.91 |
| CC(C)OCc1cccc(CNc2cnn(C)c(=O)c2Cl)c1 | 4.18 |
| COCCN1CCCC(CCCc2ccccn2)(C(N)=O)C1 (centres undefined) | 55.74 |
| CCn1c(CC2CCN(S(=O)(=O)Cc3ccccc3)CC2)nn(C)c1=O | 22.09 |
| COCCN1C[C@H]2CN(C(=O)NC(C)C)CCN2C1=O | 58.6 |
| CN(Cc1ccc([S+](C)[O-])cc1)c1ccc(Cl)cn1 (centres undefined) | 45.82 |
| CN(C)CC(=O)N1CCc2sc(C(=O)N3CCN(C)CC3)cc21 | 34.93 |
| COCCCN1C(=O)CC(N2CCN(c3ccc(F)cc3)CC2)C1=O (centres undefined) | 1.37 |
| CCn1c(C2CCN(C(=O)c3cc(Cl)no3)CC2)nn(C)c1=O | 13.76 |
| CC(=O)Nc1ccc(CN2CCc3[nH]cnc3C2c2nccn2C)cc1 (centres undefined) | -42.54 |
| Cn1ccnc1N1CCN(C(=O)Cc2ccc(Cl)cc2)CC1 | 29.05 |
| Cc1cn2c(n1)CCC(NC(=O)c1cc(Br)cn1C)C2 (centres undefined) | -2.1 |
| O=C(c1cncc(NCC2COc3ccccc3C2)n1)N1CCCC1 (centres undefined) | 50.3 |
| CCc1nccn1CCC(=O)N1CCN(c2ccccc2C)CC1C (centres undefined) | -12.03 |
| Cc1ccc2nc(C(=O)N(C)[C@@H]3CC[C@@H](N4CCCC4)[C@@H]3O)cn2c1 | -18.64 |
| O=C(NCCn1ccnc1)N1CCN(Cc2cccnc2)CC1 | 58.96 |
| CN1CCN(c2ccc(F)cc2NC(=O)NCC[S+](C)[O-])CC1 (centres undefined) | 17.98 |
| CC(=O)N[C@H]1CCN(C(=O)c2cc(Cn3cnc4ccccc43)[nH]n2)C1 | 60.71 |
| CCC1(C(=O)O)CCCN(C(=O)c2ccc(O)c(Cl)c2)C1 (centres undefined) | -2.86 |
| CC[C@H]1CN(C(=O)c2cnc(CN3CCCC3)s2)CC[C@@]1(C)O | -47.18 |
| Cc1ccc(-c2n[nH]cc2CNCCn2cccn2)o1 | 7.85 |

| Compound | INHIBITION [%] |
| --- | --- |
| COCCNC(=O)CCNc1cc(C)nc(-c2ccncc2)n1 | 69.06 |
| COc1ccc(CN(C)Cn2cc(C)n(-c3cc(C)on3)c2=O)cc1 | 14.29 |
| COc1ccc(NC(=O)C(c2ccc(OC)cc2)N2CCOCC2)cc1 (centres undefined) | 27.22 |
| Cn1ccnc1C1c2nc[nH]c2CCN1Cc1cccnc1 (centres undefined) | -7.68 |
| CCCN(C)S(=O)(=O)N1CCCC1c1ccco1 (centres undefined) | -3.57 |
| COC(=O)[C@H](C)NC(=O)Cn1ccc2ccc(F)cc21 | 0.08 |
| COc1ccc2c(c1)CCN(Cc1cscn1)CC2 | 1.54 |
| CCc1ncc2c(n1)CN(Cc1nnc(C)o1)CC2 | 59.18 |
| CCCn1cnnc1CN(C)C(=O)C1CCC(=O)N(C2CCCC2)C1 (centres undefined) | 31.35 |
| CCn1cc(-c2cc(-c3cc(CN(C)C)cs3)nc(N)c2C#N)c(C)n1 | 42.48 |
| COc1ccnc(NC2CCN(CC(=O)Nc3ccccc3)CC2)n1 | -37.65 |
| Cc1cc(NC(=O)C(C#N)Cc2cnn(C)c2C)no1 (centres undefined) | -11.32 |
| Cc1ccc(Oc2ncccc2C(=O)O)c(C)c1 | 50.61 |
| c1cc(-c2cnccn2)cc(-c2ccn(CCN3CCCC3)n2)c1 | 6.07 |
| O=C(CCn1ncc2ccccc21)N1CCCC(Cc2cccnc2)C1 (centres undefined) | 20.44 |
| O=C1CCC2(CCCN(C(=O)Cc3ccccn3)C2)N1 (centres undefined) | 29.85 |
| CN1CCCC1CCn1ccnc1-c1nc(-c2ccccc2)no1 (centres undefined) | 17.37 |
| COCC1CC2(CCN(Cc3cccc(C#N)c3)CC2)CN1C(C)C (centres undefined) | -52.61 |
| O=C(CCCn1cncn1)N1CCCC1c1nc(-c2ccccc2)no1 (centres undefined) | 48.21 |
| CCOc1ncccc1C(=O)N1CCCC(c2nccn2CCOC)C1 (centres undefined) | -32.59 |
| CC(C)(C)C1CCC(O)(CNC(=O)CCS(C)(=O)=O)CC1 (centres undefined) | -16.28 |
| COCCN1C[C@@H]2[C@@H](OC)CCN(C(=O)Cc3ccccc3)[C@@H]2C1 | 55.44 |
| Cn1ccnc1CN1CCC2(CC1)CN(c1cncnc1)C(=O)CO2 | 7.71 |
| Cc1n[nH]cc1CNC1CCN(c2ccccc2)CC1 | 7.83 |
